Assay outcomes: PubChem, several laboratories
This is one part of a sample in which hits are shown more often than they occur.
GIRK2 act: activators of NPY4-receptor-primed GIRK2 channels, summary, cell-based, HEK293, thallium flux. G protein-activated inward rectifier potassium channel 2 (Homo sapiens), P48051. HEK293 GIRK2/NPY4 cells, thallium flux fluorescence. activation (% efficacy), % for hits at 37.5 µM. 34,000 tested, under 10 active;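 active = primary screen hit, no activity in plain HEK293 cells, and in GIRK2-only cells above 5% efficacy rising with concentration; inactive = the rest, including fluorescent compounds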;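 note: efficacy is normalized control-subtracted fluorescence 15 s after thallium addition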
AMPAR-TARP mod: modulators of GluA2-stargazin AMPA receptor complexes, primary screen, cell-based, membrane potential dye; Voltage-dependent calcium channel gamma-2 subunit (Mus musculus) + Glutamate receptor 2 …; HEK293 GluA2+stargazin, membrane potential dye (FDSS), glutamate EC50; hits were called plate by plate, in both directions; calls only at 30 µM; 40,000 tested, 3.5% active;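 active = any of four per-well response measures lying three or more SD from its plate-wide compound average, in either direction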
Target sequence (O88602 whole entry, looked up): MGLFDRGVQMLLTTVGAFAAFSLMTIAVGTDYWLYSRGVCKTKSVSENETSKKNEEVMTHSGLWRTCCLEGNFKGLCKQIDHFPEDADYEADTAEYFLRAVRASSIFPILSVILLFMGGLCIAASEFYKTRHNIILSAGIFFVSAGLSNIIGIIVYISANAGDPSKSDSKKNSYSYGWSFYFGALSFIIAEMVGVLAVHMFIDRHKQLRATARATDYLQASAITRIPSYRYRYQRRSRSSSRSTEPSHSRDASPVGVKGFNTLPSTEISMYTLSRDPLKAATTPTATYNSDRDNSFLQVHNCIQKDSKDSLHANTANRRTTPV
Target sequence (P19491 whole entry, looked up): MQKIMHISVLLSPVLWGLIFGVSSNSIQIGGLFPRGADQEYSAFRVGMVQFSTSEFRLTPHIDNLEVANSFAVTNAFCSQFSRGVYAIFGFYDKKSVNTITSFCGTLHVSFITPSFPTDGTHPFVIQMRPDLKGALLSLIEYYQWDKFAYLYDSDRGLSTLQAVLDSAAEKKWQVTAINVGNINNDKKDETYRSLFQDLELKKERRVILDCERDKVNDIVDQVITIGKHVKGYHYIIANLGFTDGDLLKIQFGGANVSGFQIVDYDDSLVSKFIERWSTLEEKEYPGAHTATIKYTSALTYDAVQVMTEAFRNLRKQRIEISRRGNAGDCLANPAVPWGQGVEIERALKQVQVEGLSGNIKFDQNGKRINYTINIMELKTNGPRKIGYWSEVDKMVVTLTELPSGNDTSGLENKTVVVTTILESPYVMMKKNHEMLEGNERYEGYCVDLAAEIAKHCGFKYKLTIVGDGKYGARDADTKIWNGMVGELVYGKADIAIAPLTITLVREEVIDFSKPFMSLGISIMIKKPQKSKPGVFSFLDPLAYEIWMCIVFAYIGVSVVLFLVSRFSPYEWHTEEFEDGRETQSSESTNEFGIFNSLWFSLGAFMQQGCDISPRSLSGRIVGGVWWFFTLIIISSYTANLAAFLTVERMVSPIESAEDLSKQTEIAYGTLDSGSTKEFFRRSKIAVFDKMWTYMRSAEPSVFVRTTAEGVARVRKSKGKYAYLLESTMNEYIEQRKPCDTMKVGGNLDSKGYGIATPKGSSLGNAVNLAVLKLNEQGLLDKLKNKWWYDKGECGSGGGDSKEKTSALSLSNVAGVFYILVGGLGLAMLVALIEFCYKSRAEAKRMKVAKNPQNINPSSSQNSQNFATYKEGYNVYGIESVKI
* marks the source's active call; other numbers are inactive results; i = inactive; x = no result shown; + = active, no number.

SMILES	GIRK2 act	AMPAR-TARP mod
COc1ccc(Cl)cc1N1CC(c2nc(-c3ccc4c(c3)OCO4)no2)CC1=O (stereo not drawn)	i	i
O=C(NCC1CCN(S(=O)(=O)C2CC2)CC1)C1COc2ccccc2O1 (stereo not drawn)	i	i
O=C(c1ccccc1)N1CCN(c2nccn2-c2cccc(Cl)c2)CC1	i	i
Fc1cccc(Cl)c1Cn1c(CN2CCCC2)nc2ccccc21	i	+
COCCCn1c(N)c(S(=O)(=O)c2ccc(Cl)cc2)c2nc3ccccc3nc21	i	+
O=C(Cc1ccc(NC(=O)c2cc(Br)ccc2Cl)cc1)NCC(F)(F)F	i	x
CCC(=O)Nc1sc2c(c1-c1nc3ccccc3s1)CCN(C(C)C)C2	x	i
COc1ccccc1CNC(=O)CSc1ccc(NC(=O)c2ccco2)nn1	i	i
O=C(Nc1nnc(-c2cccs2)o1)c1ccc(F)cc1	x	i
Cc1c(NC(=O)COc2ccc(C3CCCCC3)cc2)cccc1-c1nc2ncccc2o1	x	i
COc1ccc(C(=O)Nc2nnc(-c3ccc(Br)s3)o2)cc1OC	i	+
COc1ccc(F)cc1S(=O)(=O)NCC(O)c1ccc(C(F)(F)F)cc1 (stereo not drawn)	i	i
COc1cc(NC(=O)c2n[nH]nc2Nc2cccc(Cl)c2)cc(OC)c1	i	+
CC1CS(=O)(=O)N(c2cccc(C(=O)Nc3ccc(C(N)=O)cc3)c2)C1=O (stereo not drawn)	i	i
Cc1nc2c(sc3ccccc32)c(=O)n1CC(=O)Nc1ccc(C(C)C)cc1	i	x
COc1ccc(S(=O)(=O)CC(=O)N(Cc2ccccc2)Cc2ccccc2)cc1	i	i
CSc1ccccc1C(=O)NCc1n[nH]c(=O)c2ccccc12	i	i
CC(C)CCn1c(C2CC(=O)N(Cc3ccccc3)C2)nc2ccccc21 (stereo not drawn)	x	+
COc1ccc(-n2nc3c(c2NC(=O)C(=O)N2CCCCC2)CS(=O)(=O)C3)cc1	i	i
Cc1ccc(S(=O)(=O)Nc2nc(CCC(=O)NCc3ccc(F)cc3)cs2)cc1	i	i
COc1ccc(-n2nnnc2SC(C)C(=O)Nc2cccc(Cl)c2)cc1 (stereo not drawn)	x	i
CCCCCNC(=O)CCCOc1ccc(C)cc1C	i	+
Cc1nc(N2CCN(CCO)CC2)nc(N2CCCCC2)c1[N+](=O)[O-]	i	i
O=C(NCCNC(=O)C(c1ccccc1)c1ccccc1)c1ccc(NC(=O)C2CC2)cc1	i	i
O=C(Nc1ccc(O)cc1)C(=O)Nc1ccc(F)c([N+](=O)[O-])c1	i	+
SMILES	GIRK2 act	AMPAR-TARP mod
COc1ccc(-c2cc(CC(=O)NCCN3CCOCC3)no2)cc1	i	x
COc1ccc2c(c1)CCN(C(=O)c1cc(-c3ccco3)n(C3CCS(=O)(=O)C3)n1)C2 (stereo not drawn)	i	i
O=C(NCC(c1ccsc1)N1CCc2ccccc2C1)C1CC1 (stereo not drawn)	i	+
CCSc1ccccc1C(=O)N1CCN(c2ncnc3c2nnn3-c2ccc(OC)cc2)CC1	x	+
Cn1nccc1-c1nnc(NC(=O)c2ccc(Br)o2)o1	i	+
O=C1CC(c2nc3ccccc3n2Cc2ccc(F)cc2)CN1Cc1ccc(F)cc1 (stereo not drawn)	x	i
COc1cc(/C=C2\Oc3cc(OC(=O)c4ccccc4F)ccc3C2=O)cc(OC)c1OC	x	+
O=C(CN1CCN(C2c3ccccc3-c3ccccc32)CC1)Nc1cccc(F)c1	x	i
Cc1ccc(CNC(=O)CCc2csc(NS(=O)(=O)c3ccc(F)cc3)n2)cc1	i	i
COc1ccc(CCS(=O)(=O)NCC2CCN(Cc3cccs3)CC2)cc1	i	x
O=C(CSc1nccn(-c2ccc(Cl)cc2)c1=O)Nc1ccc(F)cc1F	x	+
CCOC(=O)N1CCc2c(sc(NC(=O)c3cc(C)n(CC)n3)c2C(N)=O)C1	i	x
CCCC(=O)N(CCN1CCOCC1)c1nc2cc(OC)ccc2s1	i	+
COc1cn(CC(=O)Nc2cccc(NC(C)=O)c2)c(CSc2ccc(Cl)cc2)cc1=O	i	i
O=C(NC(c1ccccc1)c1ccccc1)N(Cc1ccsc1)Cc1ccccn1	i	x
Cc1ccnc(Nc2ccc(NCCNC(=O)c3cc4ccccc4oc3=O)nn2)c1	i	x
Cc1ccc(NC(=O)CN2CCC(Cn3cnc4ccccc43)CC2)cc1Cl	i	i
CCCCN1CC(c2nc3ccccc3n2CCOc2ccccc2)CC1=O (stereo not drawn)	x	i
CC(C)(C)CC(=O)Nc1ccc(N2CCCS2(=O)=O)cc1	x	i
Cc1ccc(NC(=O)CCSc2ccccc2)cc1N1CCCCC1=O	i	+
